# MBD2 DNA inh: inhibitors of MBD2 binding to methylated DNA, primary screen, biochemical, TR-FRET, DNA-binding domain, human; MBD2 binding to methylated oligonucleotide; Methyl-CpG-binding domain protein 2 (Homo sapiens), Q9UBB5; inhibition, % at 4.4 µM; 370,000 compounds, 0.31% hits; in the data active means inhibition above about 13%
# LEDGF integ inh: blockers of LEDGF/p75-dependent integrase strand transfer – biochemical, TR-FRET, high throughput, primary screen. 370,000 compounds, 0.64% hits. inhibition, % at 3.7 µM. AID 743269, 2014. TR-FRET IN-LEDGF/p75 DNA integration, Eu/Cy5;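 active means inhibition above the screen-wide mean plus 3 SD, cut at about 13% in these data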;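 further: signal is the Cy5 over europium emission ratio at 671 and 618 nm; 0% = plate median of compound wells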
# rCAG binder: binders of r(CAG) RNA repeats, primary screen, biochemical, fluorescence | inhibition, % at 3 µM | 370,000 compounds, 1.3% hits | r(CAG) RNA repeat, TO-PRO-1 dye displacement fluorescence;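 active means inhibition above the plate cutoff, the mean of all test compounds on that plate plus 3 SD, cut at about 35% in these data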;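 further: 0% = DMSO alone and 100% = 100 µM mitoxantrone as full dye displacement; higher means more dye released from RNA so lower well fluorescence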
# PRMT1 FP inh: PRMT1 methyltransferase inhibitors, primary screen, biochemical, fluorescence polarization | Protein arginine N-methyltransferase 1 (Homo sapiens), Q99873 | recombinant PRMT1, activity-based probe fluorescence polarization | inhibition, % at 2.79 µM | 370,000 compounds, 1.3% hits | AID 652257, 2013;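 active means inhibition above about 21% made by adding two undisclosed values, limit read from the data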
# UHRF1 binding: UHRF1 methylated DNA binding inhibitors, primary screen, counter-screen for MBD2 inhibitor project, biochemical, TR-FRET, human UHRF1, single concentration | E3 ubiquitin-protein ligase UHRF1 (Homo sapiens), Q96T88 | UHRF1 binding to methylated oligo | inhibition, % at 4.4 µM | 370,000 compounds, 0.75% hits | AID 687016, 2013; in the data active means inhibition above about 21%;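 further: UHRF1 SRA domain binding a hemimethylated CpG hairpin DNA probe; 0% = median of test compound wells and 100% = reference inhibitor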
# ABHD5-PLIN5 inh: ABHD5-PLIN5 interaction inhibitors, primary screen, cell lysate, split luciferase complementation, luminescence | Perilipin-5 (Homo sapiens) + 1-acylglycerol-3-phosphate O-acyltransferase ABHD5 (Homo … | Split G. princeps luciferase complementation, 4 h | inhibition, % at 4 µM | 360,000 compounds, 0.78% hits;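 active means inhibition above the mean inhibition across every tested compound plus 3 SD, cut at about 22% in these data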;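 further: 0% = DMSO only wells and the 100% control is not disclosed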
# Numbers without * were called inactive; i = inactive; nt = no result shown; ! = not active in a repeat. An excerpt weighted towards active compounds, which were near 4.1% of everything screened.
SMILES,MBD2 DNA inh,LEDGF integ inh,rCAG binder,PRMT1 FP inh,UHRF1 binding,ABHD5-PLIN5 inh
CCCCCCCCN1C(=O)[C@@H](CC(=O)N2CCN(C(=O)C3CC3)CC2)C[C@@]2(C(=O)OC)C1=C[C@H](C(C)(C)C)O[C@@H]2C,7,-3,7,5,2,nt
COc1ccc2nc(NC(=O)Nc3ccccc3)sc2c1,5,-1,43*,-1,-1,-8
O=C(Nc1cccc(NC(=O)c2ccccc2Cl)c1)c1ccc(F)cc1,0,-1,-2,2,27*,4
COc1ccccc1/C=C\C=N\n1c(-c2ccc(Cl)cc2Cl)n[nH]c1=S,1,-9,23,22*,2,-3
COC(=O)[C@]12C[C@H](CC(=O)NCC34CC5CC(CC(C5)C3)C4)C(=O)N(Cc3ccccc3)C1=C[C@H](C1CCCC1)O[C@@H]2C,-8,4,11,2,-1,nt
COC(=O)[C@]12C[C@H](CC(=O)NCc3ccc(C)o3)C(=O)N(Cc3ccc(Cl)cc3Cl)C1=C[C@H](C(C)C)O[C@@H]2C1CC1,4,4,2,1,-2,nt
COc1ccc2cc(/C=C3\SC(=S)NC3=O)c(N3CCOCC3)nc2c1,-10,1,65*,-1,0,1
OCC1OC(n2cnc3c(=S)nc[nH]c32)CC1O (configuration not stated),8,4,2,21*,8,2
Cc1ccc2nc(-c3ccco3)c(CC(C)(C)C)n2c1,0,10,19,8,23*,3
Brc1ccccc1Cn1nnc(-c2ccc(N3CCOCC3)cc2)n1,1,2,1,-1,-1,nt
OCc1ccccc1SSc1ccccc1CO,10,-6,-5,106*,3,48*
O=C1NC(=O)C(=Cc2ccccc2[N+](=O)[O-])S1,-14,0,4,9,-13,-26
CC(C)C(OC(=O)c1ccco1)C(=O)NCc1ccco1 (configuration not stated),3,-3,-3,0,33*,12
COc1c2c(cc3ccc(=O)oc13)CCO2,-5,4,-1,-5,49*,3
Cc1cc(-c2ccccc2)nc2cc(C(=O)NCc3ccco3)nn12,0,5,8,12,2,23*
O=C(O)c1ccccc1CC(CCc1ccccc1)C(=O)O (configuration not stated),11,5,3,1,21*,1
CN(C)CCNC(=O)COc1ccc(C23CC4CC(CC(C4)C2)C3)cc1,3,2,-3,2,1,23*
Nc1ccn([C@@H]2O[C@H](C(=O)N[C@H](Cc3ccccc3)C(=O)N[C@H]3CCCCNC3=O)[C@@H](O)[C@H]2O)c(=O)n1,-1,4,2,1,0,nt
OCCOCCN1CCN(C2=Nc3ccccc3Sc3ccccc32)CC1,1,i,-1,4,2,23*!
CCC(C)COC(c1ccccc1)(c1ccccc1)C(Oc1nc(C)cc(C)n1)C(=O)O (configuration not stated),1,0,22,0,41*,1
O=C(/C=C/Nc1ccccc1)c1ccccc1,-7,2,0,0,-3,0
O=C(CSc1nc2ccccc2s1)NNC(=S)Nc1ccccc1,-2,2,14,1,-7,-4
C[C@H]1COc2cc(Br)ccc2S(=O)(=O)N1Cc1cn(Cc2ccco2)nn1,-3,-1,1,-8,-1,nt
NC(=O)c1ncn([C@@H]2O[C@H](CNCc3cccc4c3sc3ccccc34)[C@@H](O)[C@H]2O)n1,9,-2,1,0,22*,-1
Brc1ccc(-c2cnc(-c3cccs3)o2)cc1,7,3,7,2,21*,-2
O=C(CSc1nc2scc(-c3ccco3)c2c(=O)n1-c1ccccc1)NCC1CCCO1 (configuration not stated),2,3,7,6,1,56*
